Sampled rows, rich in hits. Any-hit rate of the full collection: about 21%.
Shiga toxin inh = A qHTS for Small Molecule Inhibitors of Shiga Toxin. inhibition, % at 38.7 µM. Vero cells, Shiga toxin protein synthesis inhibition reporter. 290,000 tested, 9.2% active; in the data active means inhibition mostly above about 28%, no sharp cut-off; inactive means mostly below about 43%; further: 0% is about no effect
Pf growth 48h = Primary qHTS for delayed death inhibitors of the malarial parasite plastid, 48 hour incubation; P. falciparum luciferase growth in erythrocytes, 48 h; Potency, µM (highest dose often 28.7 µM), for inactives: at the highest dose activity change, negative = inhibition, hits mostly inhibitors; 310,000 tested, 5.9% active; AID 504832, 2011; further: potency means the concentration at half of the fitted maximal effect; on the % scale 0 is the no-effect control and ±100 the full control effect
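Compounds are pin-transferred into medium, infected erythrocytes (2% hematocrit, 0.1% parasitemia final) are added, and plates sit one parasite generation at 37 C in 5% CO2. Detection reagent is then added and luminescence measured.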
HCV inh = qHTS Assay for Inhibitors of Hepatitis C Virus (HCV). Huh7.5.1 HCVcc-Cre infection, luciferase reporter, 44 h. Potency, µM (highest dose often 41.8 µM), without a hit: at the highest dose activity change, negative = inhibition, most hits filed as inhibitors. 340,000 tested, 3.4% active; further: potency means the concentration at half of the fitted maximal effect; on the % scale 0 is the no-effect control and ±100 the full control effect
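1,000 cells/well; 4 h culture; + compound; + HCVcc-Cre (~0.5 moi); 44 h; luciferase substrate, RT 15 min; read 15 sec.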
AMA1-RON2 inh = qHTS for Inhibitors of AMA1-RON; Towards Development of Antimalarial Drug Lead: Primary Screen. Potency, µM (highest dose often 58.2 µM), for the others: at the top dose activity change, negative = inhibition, most hits filed as inhibitors. AlphaScreen AMA1-biotinylated RON2 peptide binding. Plasmodium falciparum AMA1 (3D7) - RON2 peptide interaction. AID 720542, 2013. 360,000 tested, 0.2% active;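 further: potency means the concentration at half of the fitted maximal effect; 0% = vehicle wells and -100% = peptide control; nearly all actives have a fitted effect of over 45% in size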
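AMA1 (3D7) with his tag at 25 nM final met compounds first, then biotinylated RON2 peptide at 25 nM; detection used donor plus acceptor beads, 10 µg/mL apiece, read by AlphaScreen after 30 min at room temperature.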
CHX counter = Cycloheximide Counterscreen for Small Molecule Inhibitors of Shiga Toxin. 300,000 tested, 12% active. max response, %. cell reporter, cycloheximide protein synthesis inhibition counterscreen; in the data active means max response mostly above about 13%, no sharp cut-off; inactive means mostly below about 14%; further: read at 38.3 µM for the half of the compounds with a filed dose; 0% is about no effect
Pf growth 96h = Primary qHTS for delayed death inhibitors of the malarial parasite plastid, 96 hour incubation; P. falciparum luciferase reporter growth, 96 h; Potency, µM (doses to about 28.7 µM), for the others: top-dose activity change, negative = inhibition, usual class: inhibitors; 320,000 tested, 6.9% active; further: potency means the concentration at half of the fitted maximal effect; on the % scale 0 is the no-effect control and ±100 the full control effect
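P. falciparum expressing integrated firefly luciferase grown in erythrocytes (2% hematocrit, 0.05% parasitemia final) with compounds for 96 hours at 37 C, 5% CO2. Growth inhibition read as loss of luminescence after adding luciferase detection reagent.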
* marks the source's active call; other numbers are inactive results; u = inconclusive; x = no result shown; + = active, no number. Unless noted, the call rests on the fitted dose curve; in most records, active means well fitted curve in the direction sought with a large enough effect; inconclusive means small, poorly fitted or top-dose-only effect, or another doubt; inactive means no such curve, though single readings can be large; an effect the other way counts as inactive or inconclusive.

SMILES	Shiga toxin inh	Pf growth 48h	HCV inh	AMA1-RON2 inh	CHX counter	Pf growth 96h
N#CC(=Cc1ccccn1)c1nc(-c2ccc(Cl)cc2)cs1	x	x	x	28%	x	x
Cn1c(CNC(=O)CCNC(=O)c2cccc(Cl)c2)cc(=O)n(C)c1=O	-12	5%	23%	-3%	-3	u
COc1cccc(CN2C(=O)C3(C(C#N)=C(N)OC4=C3C(=O)CCC4)c3ccccc32)c1 (centres undefined)	-8	4.1µM*	-16%	4%	-3	9%
Cc1nn(CC(=O)N2CCc3ccccc3C2)c(C)c1Cl	-9	3%	-9%	12%	-2	u
COc1ccc(Cc2nnc(SCC(=O)c3ccc(OC)cc3)o2)cc1	-18	-11%	u	12%	-3	x
O=C(NC(=S)Nc1ccc(CN2CCOCC2)cc1)c1ccco1	34*	147%	6%	9%	31*	93%
CC(C)NCCCOc1ccc(Cl)cc1Br	36*	u	-14%	7%	31*	u
C=C1[C@@H](O)[C@@H]2O[C@]3(CC[C@H](/C=C/[C@@H](C)[C@@H]4CC(C)=CC5(O[C@H](C[C@@](C)(O)C(=O)OC)CC[C@H]5O)O4)O3)CC[C@H]2O[C@@H]1[C@@H](O)C[C@H](C)[C@H]1OC2(CCCCO2)CC[C@H]1C (some centres undefined)	x	x	0.56µM*	4%	x	x
Cc1ccc(C)c(C(=O)CN2C(=O)c3ccccc3C2=O)c1	-15	19%	11%	3%	9	25%
O=S(=O)(c1ccc(NC(=S)Nc2ccc3c(c2)OCO3)cc1)N1CCOCC1	64*	26%	10%	2%	37*	17%
COc1ccc2c(c1)sc(=N)n2C	-13	u	-5%	2%	-6	3.7µM*
O=C1CSC(c2cccnc2)N1Cc1ccc(Cl)cc1Cl (centres undefined)	20	u	15%	-3%	-2	9.3µM*
O=C(/C=C/c1ccc(Cl)c(Cl)c1)NCc1ccco1	+	-27%	2%	-20%	11	1.9µM*
O=C(Nc1ccccc1N1CCCC1)c1ccc([N+](=O)[O-])o1	41*	9.3µM*	u	-18%	36*	4.1µM*
CCOC(=O)c1c(NC(=O)c2ccccc2)sc2c(O)c(CN(CC)CC)ccc12	-6	1.9µM*	u	0%	-4	-4%
COc1cc(NC(=O)c2ccc3c(SCC(=O)O)c4c(nc3c2)CCCC4)cc(OC)c1OC	-24	15%	u	8%	1	u
COc1ccc(OC)c2sc(NNC(=O)COc3ccccc3)nc12	-6	10%	-18%	88%	8	0%
Nc1nc(-c2ccc(Cl)cc2)cn1N	-8	21%	8%	10%	-1	0%
COc1cccc(C(=O)OCCN2C(=O)c3ccccc3C2=O)c1OC	32	x	5%	1%	8	2%
O=C(C1CCCN(c2ncnc3c2nc2n3CCCCC2)C1)N1CCN(c2cccc(Cl)c2)CC1 (centres undefined)	-20	13µM*	u	-19%	13	u
COc1ccc(C(=O)C(=O)N2CCC(Cc3ccccc3)CC2)cc1OC	x	x	x	14%	x	x
CC(=O)c1ccc(N/N=C(/C(N)=O)C2=NC(C)(C)Cc3ccccc32)cc1	-13	u	u	u	-2	5%
COc1ccc(C)cc1NC(=O)CSc1ccc(-c2ccco2)nn1	-7	-10%	10µM*	-19%	8	u
COc1ccccc1C(=O)NNC(=O)c1ccncc1	33	77%	16%	-7%	2	u
Cc1cc2c(s1)c1cnn(Cc3cccc(F)c3)c(=O)c1n2C	-2	x	x	x	-6	x
O=c1c(CN2CCN(c3ccccn3)CC2)coc2ccccc12	87*	34%	7%	-4%	66*	55%
O=C(NCCc1ccccc1F)C1CCCN1S(=O)(=O)c1ccc2ccccc2c1 (centres undefined)	34	u	u	-6%	21*	48%

Source: PubChem BioAssay
